# Experimental data taken from ChEMBL document CHEMBL3988442, “University of Dundee, Small-Polar-MMV Screening Library” (2021).
# The whole screen tested about 69,000 compounds, of which about 1,000 (1.4%) showed an effect of 50% or more. The list comes from a sample in which strong results are over-represented; it also holds similar structures and randomly drawn compounds.
# Tested on: Leishmania donovani
# Assay: Leishmania intramacrophage assay
# Type: functional, organism-based
# Design: scale not given: in the data most compounds retested in dose-response had high values
smiles,measurement,setting,value
Cc1nc(C)n(CC2CCCN(Cc3ccc(C(N)=O)cc3)C2)n1 (configuration not stated),Percent Effect,"30 µM, 30.03 µM",-3.523%
Cc1ccc(F)c2c1N(C(=O)c1cn(CC(=O)N(C)C)nn1)CCC2,Percent Effect,"30.3 µM, […]",-28.86%
CCCSCC(=O)NS(=O)(=O)c1ccc2c(c1)OCCO2,Percent Effect,"30 µM, 30.03 µM",12.46%
O=C(O)C(F)(F)F.O=C(O)C(F)(F)F.c1c(CN2CCCC2)nc2n1CCN(C1CCOCC1)C2,Percent Effect,"30.3 µM, […]",25.13%
Cc1ccc(-c2ccccc2CC2(C(=O)NC(C)C)CCCNC2)cc1 (configuration not stated),Percent Effect,"30.3 µM, […]",53.92%
CC(C)NC(=O)C1(Cc2ccccc2-c2cncnc2)CCCNC1 (configuration not stated),Percent Effect,"30.3 µM, […]",16.97%
CC(C)NC(=O)C1(Cc2ccccc2-c2ccccc2)CCCNC1 (configuration not stated),Percent Effect,"30.3 µM, […]",40.16%
CC(C)(C)C(O)CN1CCN(C(=O)c2cccc3ncccc23)CC1 (configuration not stated),Percent Effect,"30 µM, 30.03 µM",14.67%
Cc1cc(NCc2cn(C)nc2-c2cccnc2)n(C)n1,Percent Effect,"30.3 µM, […]",-18.07%
O=C1NCCCc2[nH]c(-c3nc(C4CC4)no3)nc21,Percent Effect,"30.3 µM, […]",0.06758%
Oc1cc(CCC2CCCCN2)cc(-c2ccncc2)c1 (configuration not stated),Percent Effect,"30 µM, 30.03 µM",12.39%
Oc1cc(CCC2CCCCN2)cc(-c2cccnc2)c1 (configuration not stated),Percent Effect,"30.3 µM, […]",51.21%
Nc1ccc(-c2cc(O)cc(CCC3CCCCN3)c2)cn1 (configuration not stated),Percent Effect,"30.3 µM, […]",30.15%
CC[C@@H](C)[C@H](NC(=O)NC1CCS(=O)(=O)C1)C(=O)NCc1ccncc1 (some centres not stated),Percent Effect,"30.3 µM, […]",-5.4%
CCNC(=O)CN(CC)S(=O)(=O)c1c(Br)cc2[nH]c(=O)oc2c1Cl,Percent Effect,"30.3 µM, […]",26.48%
COC(=O)C(C)CN(C)S(=O)(=O)c1c(Br)cc2[nH]c(=O)oc2c1Cl (configuration not stated),Percent Effect,"30.3 µM, […]",53.15%
CNC(=O)CN(C)S(=O)(=O)c1c(Br)cc2[nH]c(=O)oc2c1Cl,Percent Effect,"30.3 µM, […]",30.57%
COc1cc(OC)c(-c2nc3c([nH]2)c(C2CC2)nn3C)cc1OC,Percent Effect,"30.3 µM, […]",40.91%
CC(C)c1ncncc1C(=O)NCCN1CCOCC1,Percent Effect,"30.3 µM, […]",-51.02%
CC(C)c1cc(NC(=O)c2ccc(C(=O)NC(C)(C)C)cc2)[nH]n1,Percent Effect,"30 µM, 30.03 µM",58.67%
Cc1ccc(CC(=O)Nc2cc(C(C)C)n[nH]2)cn1,Percent Effect,30 µM,62.25%
CC(C)c1cc(NC(=O)c2ccncc2)[nH]n1,Percent Effect,30 µM,-9.457%
Cc1ccc(C(=O)Nc2cc(C(C)C)n[nH]2)cn1,Percent Effect,"30 µM, 30.03 µM",-3.681%
CC(C)c1cc(NC(=O)c2cccnc2)[nH]n1,Percent Effect,30 µM,2.786%
CC(C)c1cc(NC(=O)c2ccc([S+]([O-])C(C)C)cc2)[nH]n1 (configuration not stated),Percent Effect,30 µM,33.29%
CC(=O)N1CCC(NC(=O)Cc2nc3nc(C)cc(C)n3n2)CC1,Percent Effect,"30.3 µM, […]",9.867%
O=C(c1ccc(CN2CCCCC2)cc1)N1Cc2cnn(CCO)c2C1,Percent Effect,"30.3 µM, […]",4.685%
COCCNC(=O)Nc1ccc(-c2nc(C(C)C)no2)cc1,Percent Effect,"30.3 µM, […]",-5.463%
Cc1nn(C)c(Cl)c1C1CCCN1c1ncnc2c1CCC2 (configuration not stated),Percent Effect,"30.3 µM, […]",-27.23%
Cc1nn(C)c(C)c1C1CCCN1c1ncnc2c1CCC2 (configuration not stated),Percent Effect,"30.3 µM, […]",30.84%
COc1c(C2CCCN2c2ncnc3c2CCC3)c(C)nn1C (configuration not stated),Percent Effect,"30.3 µM, […]",55.59%
O=C(CN1CCSCC1c1ccccc1)N1CCCC1 (configuration not stated),Percent Effect,"30.3 µM, […]",-14.01%
O=c1ccc(-c2cccs2)nn1CN1CCCCCC1,Percent Effect,"30 µM, 30.03 µM",13.2%
Cc1cc(N2CCC(O)(CN(C)C)C2)c2cc3c(cc2n1)OCO3 (configuration not stated),Percent Effect,"30.3 µM, […]",-1.24%
Cn1cc2c(n1)C(COCC1CC1)CN(Cc1ccsc1)C2 (configuration not stated),Percent Effect,"30.3 µM, […]",-18.37%
COc1ccc(CN2Cc3cn(C)nc3C(COCC3CC3)C2)cc1 (configuration not stated),Percent Effect,"30.3 µM, […]",16.82%
Cn1cc(CN2Cc3cn(C)nc3C(COCC3CC3)C2)cn1 (configuration not stated),Percent Effect,"30.3 µM, […]",53.65%
CCN(CC1CCOC1)C(=O)Nc1ccc(N2CCCC2)nc1 (configuration not stated),Percent Effect,"30 µM, 30.03 µM",21.14%
COCCN(Cc1cnn(C)c1)C(=O)C1CCCN(C2CCOCC2)C1 (configuration not stated),Percent Effect,"30.3 µM, […]",2.022%
CC(C)c1nnc2n1CCN(C(=O)CN1Cc3ccccc3C1=O)C2,Percent Effect,"30 µM, 30.03 µM",-6.489%
COc1cccc(NC(=O)CNc2ccc(C(=O)N(C)C)c(Cl)c2)c1,Percent Effect,"30.3 µM, […]",28.32%
CC(CC(=O)Nc1ccc(C(=O)N(C)C)c(Cl)c1)n1cccc1 (configuration not stated),Percent Effect,"30.3 µM, […]",51.53%
CC(C)CNC(=O)c1ccc(NC(=O)NC(C)C)cc1Cl,Percent Effect,"30.3 µM, […]",-0.4257%
CCCN1CCCCC1C(=O)Nc1ccc(-c2nnc[nH]2)cc1 (configuration not stated),Percent Effect,"30.3 µM, […]",6.317%
CC(C)N(CC(=O)Nc1ccc(Br)cc1Cl)Cc1cccnc1,Percent Effect,"30.3 µM, […]",0.9398%
Cc1ccnc(CNC(=O)C2CC(=O)N(CCN(C)C)C2)c1 (configuration not stated),Percent Effect,"30.3 µM, […]",7.855%
CN(C)c1nccc(C2CCCCN2Cc2cnn3cccnc23)n1 (configuration not stated),Percent Effect,"30.3 µM, […]",15.49%
CNc1nccc(C2CCCCN2Cc2cnn3cccnc23)n1 (configuration not stated),Percent Effect,"30.3 µM, […]",53.78%
c1cnc2c(CN3CCCCC3c3ccncn3)cnn2c1 (configuration not stated),Percent Effect,"30.3 µM, […]",9.705%
Cc1csc2c(=O)n(CCN3CCC(c4ccccc4)CC3)cnc12,Percent Effect,"30.3 µM, […]",-32.46%
Cc1nccn1CCCN1CCCC(c2ccccc2)C1 (configuration not stated),Percent Effect,"30.3 µM, […]",72.11%
Cc1nccn1CCCN1CCCC(c2nccn2CC2CCC2)C1 (configuration not stated),Percent Effect,"30.3 µM, […]",28.26%
